# Reference: ChEMBL document CHEMBL3988442, “University of Dundee, Small-Polar-MMV Screening Library” (2021)
# In all, about 48,000 compounds went through this assay and about 13,000 (27%) showed an effect of 50% or more. Some of the results follow.
# Tested on: Wolbachia pipientis
# Experiment: Anti-Wolbachia Cell-Based Screen
# Assay type: functional
# Parameters: scale not given: in the data most compounds retested in dose-response had high values
# Conditions: 5 µM
row,Compound,Percent Effect
1,Cc1nn(C)cc1-c1cc(C(F)F)n2nc(CCC(=O)O)nc2n1,110.6%
2,CC(Cn1cncn1)NC(=O)c1cn(Cc2ccccc2F)nn1 (stereo unspecified),8.945%
3,CC(C#N)CN(C)Cc1ccc(Cl)c2cccnc12 (stereo unspecified),-6.534%
4,CC(C)CN1CCN(C(=O)c2cc(=O)c3ccccc3[nH]2)CC1,-0.8051%
5,Cc1ccccc1[C@@H]1CN(Cc2nc3ncccn3n2)C[C@H]1C(=O)O,-5.6%
6,CNC(=O)c1cccc(CCNC(=O)N2CCc3ccccc3C2)c1,1.406%
7,CC(C)N1CCn2c(nc3cc(C(N)=O)ccc32)C1,42.97%
8,CNS(=O)(=O)CCNC(=O)c1coc(COc2ccc(F)cc2)n1,-18.85%
9,Cn1cc(C(=O)CC2CCCN2C(=O)c2ccc3[nH]ncc3c2)cn1 (stereo unspecified),-6.365%
10,Cc1cnn(CC2CCCN2CC(=O)N(C)Cc2ccc(C)o2)c1 (stereo unspecified),15.94%
11,COC(=O)C(C)CN(Cc1ccccc1)C(=O)CN1CCCNC1=O (stereo unspecified),-9.826%
12,CC(C)(C)C(=O)NCc1cnn2ccccc12,-7.626%
13,CC(Nc1ccc(N2C(=O)CCCC2=O)cc1)c1ccc(C#N)cc1 (stereo unspecified),-5.853%
14,CC(=O)NCC(=O)N1CCCC1c1ccc(CN2CCOCC2)cn1 (stereo unspecified),87.68%
15,Cn1nccc1C(=O)NC(C)(C)c1noc(C(C)(C)C)n1,27.22%
16,COc1ccc(C)cc1S(=O)(=O)NCC(c1cccn1C)N(C)C (stereo unspecified),4.095%
17,CN(CCc1ccccn1)[C@@H]1CCN(c2cccc(C#N)n2)C[C@H]1O,16.97%
18,N#Cc1c(F)cccc1NCCCOCC1CCOC1 (stereo unspecified),-17.11%
19,O=C(Cc1ccco1)N1C[C@@H]2COC[C@]2(COCC2CCOCC2)C1,-6.133%
20,CNC(=O)CN1CCC(c2nn(C)c(=O)n2-c2ccccc2)CC1,1.276%
21,Cn1cnc2c1CCN(Cc1cccc(OCC(N)=O)c1)C2,-0.9151%
22,COCCN(C(=O)c1ccsc1)c1ccc(C#N)cc1,-12.97%

row,Compound,Percent Effect
1,N#Cc1ccc(CN2CCN(C(=O)c3cc(C4CC4)[nH]n3)CC2)cc1,-3.632%
2,Cc1cccc(CN2CCc3ncnc(C4CC4)c3CC2)n1.O=C(O)C(F)(F)F,113.1%
3,CC(C)Cc1cc(C(=O)O)nc2[nH]c(=O)[nH]c(=O)c12,118.2%
4,NC(=O)C1CCN(C(=O)C2SCCc3sccc32)CC1 (stereo unspecified),-9.27%
5,COCc1cc(N2CCN(Cc3ccncc3)CC2)n2nccc2n1,2.178%
6,CC(NC(=O)NCCCN1CCCCCC1)c1nncn1C (stereo unspecified),-1.343%
7,Cn1ncc2c(NCC3CCS(=O)(=O)C3)nc(C3CCCC3)nc21 (stereo unspecified),-5.604%
8,O=C1O[C@@H]2CN(Cc3cccc(O)c3)C[C@@H]2N1CCCN1CCOCC1,15.85%
9,CN(C(=O)CN1CCc2nn(C)c(=O)cc2C1)c1nccs1,-17.97%
10,Cn1cnc(S(=O)(=O)N2CCOCC2)c1Cl,-4.923%
11,Cc1ccc2c(C(=O)N(C)C)cc(-c3cnn(CCO)c3)nc2c1C,115.7%
12,CNC(=O)c1ccc(N(C)C2CCC2)nn1,-0.7532%
13,CS(=O)(=O)N1CC2(CCCN(C3COC3)C2)Cc2ccccc21 (stereo unspecified),116.4%
14,COc1ccc(C(C#N)NC(=O)CC2=CCCCC2)c(OC)c1 (stereo unspecified),-6.467%
15,COc1ccccc1[C@@H]1CN(Cc2cnn(C)c2C)C[C@H]1C(=O)O,-12.3%
16,O=C(Nc1cc(C2CCOCC2)[nH]n1)c1cscn1,-9.479%
17,CC(C(=O)Nc1ccc(N2CCCC2)nc1)n1cncn1 (stereo unspecified),-0.2792%
18,CCCNC(=O)c1ccc(S(=O)(=O)NCC2(O)CCCNC2)cc1 (stereo unspecified),-4.599%
19,COCCOCC(=O)Nc1ccc(C)cc1Cl,120.1%
20,CC(=O)N(Cc1ncc(C)o1)C1CCN(Cc2csc(C)n2)C1 (stereo unspecified),123.5%
21,Cc1cc(C)cc(N(C)S(=O)(=O)c2cc3c(c(C(=O)O)c2)OCCO3)c1,-3.92%
22,CCOC[C@@H]1CC[C@H]2[C@H](CCN2C(=O)c2cnccn2)O1,112.7%

row,Compound,Percent Effect
1,Cc1noc(-c2ccnc(N3CCCN(C4CCOCC4)CC3)c2)n1,-8.48%
2,CN(c1ccccc1)c1ccc(CC2CCCN(CCO)C2)nn1 (stereo unspecified),94.33%
3,CN1CCN(C(=O)c2cccs2)Cc2ccccc21,-12.17%
4,CC(NCC(=O)N1CCc2sccc2C1)c1ccccc1F (stereo unspecified),93.75%
5,Cc1n[nH]c(C2CN(CCCOc3cccc(Cl)c3)CCO2)n1 (stereo unspecified),17.53%
6,Cc1nc(C)n(C2CCCN(C(=O)c3cc4ccccc4n3C)C2)n1 (stereo unspecified),8.769%
7,COc1ccc(-c2nc(CN3CC(n4cc(C)cn4)C3)no2)cc1,7.343%
8,CC(C)c1cc(N[C@@H](CO)C(N)=O)n2nccc2n1,27.01%
9,CCNC(=O)Cn1ncc(N(C)CCc2ccccc2)cc1=O,6.09%
10,O=C(Cc1c[nH]c(=O)[nH]c1=O)N1CCC2(CCC(=O)N(C3CC3)C2)CC1,10.83%
11,COc1ccccc1C(=O)Nc1ccc(OC2CCN(C)CC2)cc1,-27.65%
12,CCCN(C)c1ncc2c(n1)N(C)CCN(CC1CC1)C2=O,98.31%
13,COc1cc(CNC(=O)Nc2nncs2)ccc1O,-8.608%
14,COc1ccc(CC(=O)N2CCN(C)c3ncccc3C2)cc1.O=C(O)C(F)(F)F,1.148%
15,O=C(O)C(F)(F)F.O=C(c1ccoc1)N1CCO[C@]2(CCC[C@@H]2COCc2cccnc2)C1,-7.34%
16,Cc1ccc(O)c(CNC2CCc3nc(C)nn3C2)n1 (stereo unspecified),92.84%
17,COc1ccc(Br)cc1SCCS(C)(=O)=O,106.5%
18,O=C(CCN1C[C@@H]2CC[C@H]1C2)N1CCN(c2cccc(Cl)c2)C(=O)C1,108.3%
19,CC(C)NC(=O)CN1CCC2(CC1)OCCO2,-0.8474%
20,O=C(Nc1ccc(-n2cncn2)c(F)c1)C1CCN(C(=O)C2CC2)CC1,-16.72%
21,COc1cccc(CCNC(=O)CN2CCCC2c2noc(C)n2)c1 (stereo unspecified),-3.314%
22,CC1CN(S(=O)(=O)c2cc(S(C)(=O)=O)ccc2Br)c2cccnc2O1 (stereo unspecified),-14.61%

row,Compound,Percent Effect
1,COc1ncnc2c1CCN(c1cccc(F)c1)CC2,16.21%
2,CCN(CC)C(=O)CN(C)CCn1nc2ccccn2c1=O,106.3%
3,CC(C(=O)N1CCOCC1)n1nc(-c2cccs2)cc(N)c1=O (stereo unspecified),87.73%
4,N#Cc1ccc(CN2CCC(CN3CCOCC3)C2)cc1 (stereo unspecified),106.9%
5,Cc1nn(C)cc1C(=O)N1CCCN(C2Cc3ccccc3C2)CC1,-1.892%
6,O=C(NCCc1nccs1)C1CCCN(Cc2ccco2)C1 (stereo unspecified),-29.34%
7,CN(C)S(=O)(=O)N1CCN(c2ccnc(N3CCCCC3)n2)CC1,2.063%
8,CCOc1ccccc1OC1CCN(C(=O)c2cc[nH]n2)CC1,-11.18%
9,CCS(=O)(=O)CC(=O)Nc1ccccc1N1CCc2ccccc21,-1.356%
10,COc1ccc(Cc2ncc3c(n2)CN(C(=O)CO)C3)cc1,-17.5%
11,O=C(c1ccnnc1)N1CCCn2nnc(COCC3CC3)c2C1,-17.91%
12,O=C(O)C(F)(F)F.O=C(O)C(F)(F)F.O=C(c1ccncc1)N1CC2(CCNCC2)c2cc(Cl)ccc21,113.8%
13,COC[C@@H]1CN(C)C(=O)[C@@H]2CCN(Cc3ccco3)CC[C@H]12,-1.368%
14,CS(=O)(=O)CCCC(=O)Nc1cc(Cl)c(Cl)cn1,1.598%
15,CN(CCN1CCOCC1)C(=O)CCc1ccc(C(F)(F)F)cc1,-5.006%
16,O=S(=O)(c1cccc(F)c1)N1CCCCC1c1ccn[nH]1 (stereo unspecified),127.9%
17,O=C(Nc1cnccn1)[C@H]1COC[C@H]2CN(c3ncc(F)cn3)C[C@H]21,-11.52%
18,O=C(NCCOc1cccc(Cl)c1)C1CC(=O)N(CC2CC2)C1 (stereo unspecified),-4.254%
19,CCn1ccnc1CN(C)Cc1nc(Cc2ccccc2Cl)no1,-11.87%
20,CC(C)c1nnc2n1CCN(CCCS(=O)(=O)c1ccccc1)C2,-6.679%
21,Cc1nc2ccccc2nc1CN(C)C1CCCN(c2cccnn2)C1 (stereo unspecified),3.642%
22,CS(=O)(=O)CCCNC(=O)NC1CC(c2cccc(Cl)c2)C1 (stereo unspecified),-3.705%

row,Compound,Percent Effect
1,CN1CC[C@]2(CN(CC3CCOC3)C[C@H]2c2ccccc2)C1=O.O=C(O)C(F)(F)F (stereo partly specified),100.2%
2,CS(=O)(=O)NCCC(=O)N1CCCC1c1noc(C2CC2)n1 (stereo unspecified),-8.062%
3,COc1cc2c(cc1OC)S(=O)(=O)N(Cc1ccc(C)cc1)C2=O,-15.41%
4,CC(C)N1CCC(NC(=O)NC2CCOc3ccc(Br)cc32)CC1 (stereo unspecified),4.745%
5,NC(=O)c1nc2c(s1)CCN(C(=O)Nc1ccccc1)CC2,118.3%
6,COc1ccccc1C(C)CC(=O)N1CC[C@H](O)C1 (stereo partly specified),18.86%
7,Cc1ccc(-c2csc(-c3cccc(C(=O)O)c3)n2)cc1,-9.33%
8,CC1=C(C(=O)N(C)Cc2noc3c2CCCC3)C(C)NC(=O)N1 (stereo unspecified),99.57%
9,CC(NC1(CNC(=O)NC2CC2)CCOCC1)c1ccccc1 (stereo unspecified),5.387%
10,Cc1cc(C)nc(Nc2cccc(C3CCCN(C(C)C)C3)n2)n1 (stereo unspecified),76.23%
11,CS(=O)(=O)c1cccc(S(=O)(=O)NC(=O)CC2CCCC2)c1,-23.12%
12,CC(C)c1nnc2n1CC(CNc1cnc3ccccc3n1)CC2 (stereo unspecified),-3.73%
13,CCCc1cc(C(=O)NCCCC(=O)N2Cc3ccccc3C2)[nH]n1,-1.2%
14,CC(C)N(Cc1cccc(Cl)c1)Cc1nc2c(cnn2C)c(=O)[nH]1,119.9%
15,Clc1cccc(-c2cccc(N3CCC(NC4CCOCC4)CC3)c2)c1,91.89%
16,CNC(=O)CN1C(=O)CCC12CCCN(Cc1cccc(F)c1)C2.O=C(O)C(F)(F)F.O=C(O)C(F)(F)F (stereo unspecified),0.4911%
17,O=C(NCCN1CCOCC1)c1cc(Cl)c2c(c1)OCCCO2,12.84%
18,CCCc1nnc2sc(-c3cc(C(C)C)n[nH]3)nn12,120.9%
